# Source: PubChem BioAssay (several laboratories)
# ABHD5 PLIN5 PPI – inhibitors of human ABHD5-perilipin-5 interaction. Q00G26+Q8WTS1. Split G. princeps luciferase complementation, luminescence, 4 h. inhibition, % at 4 µM. hit rate 0.78% among 360,000;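 active = inhibition above the mean inhibition across every tested compound plus 3 SD, cut at about 22% in these data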;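 also: 0% = DMSO only wells and the 100% control is not disclosed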
# Target sequence (Q00G26 whole entry, looked up): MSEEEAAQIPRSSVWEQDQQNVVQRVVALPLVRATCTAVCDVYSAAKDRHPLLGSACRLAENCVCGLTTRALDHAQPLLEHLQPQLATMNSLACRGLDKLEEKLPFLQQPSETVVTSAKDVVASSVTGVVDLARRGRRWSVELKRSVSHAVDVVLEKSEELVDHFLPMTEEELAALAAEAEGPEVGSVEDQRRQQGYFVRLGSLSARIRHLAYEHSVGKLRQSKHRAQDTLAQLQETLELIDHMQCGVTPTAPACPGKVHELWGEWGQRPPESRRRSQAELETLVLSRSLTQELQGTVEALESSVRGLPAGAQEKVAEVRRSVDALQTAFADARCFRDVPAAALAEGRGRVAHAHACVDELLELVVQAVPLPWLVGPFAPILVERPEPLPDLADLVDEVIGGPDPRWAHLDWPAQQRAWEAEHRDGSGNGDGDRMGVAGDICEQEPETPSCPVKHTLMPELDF
# Target sequence (Q8WTS1 whole entry, looked up): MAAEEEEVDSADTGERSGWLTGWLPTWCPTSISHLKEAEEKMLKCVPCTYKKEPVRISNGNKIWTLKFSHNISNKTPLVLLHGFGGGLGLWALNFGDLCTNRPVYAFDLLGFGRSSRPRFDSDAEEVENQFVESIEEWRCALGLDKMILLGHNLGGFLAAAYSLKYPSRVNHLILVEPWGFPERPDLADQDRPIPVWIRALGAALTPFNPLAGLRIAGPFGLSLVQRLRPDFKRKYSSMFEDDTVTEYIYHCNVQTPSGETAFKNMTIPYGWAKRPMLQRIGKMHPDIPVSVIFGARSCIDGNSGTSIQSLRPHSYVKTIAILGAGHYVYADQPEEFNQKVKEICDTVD
# LANA-H2A inh – blocks KSHV LANA binding to histone H2A/H2B. hit rate 0.6% among 320,000. cell-free LANA-H2A/H2B peptide, fluorescence polarization. inhibition, % (concentration not given with the values). AID 2629; in the data active = inhibition mostly above about 10%, no sharp cut-off; inactive = mostly below about 6.7%
# PRMT1 inh – PRMT1 (human) inhibition, primary screen; Q99873; recombinant PRMT1, activity-based probe fluorescence polarization; inhibition, % at 2.79 µM; hit rate 1.3% among 370,000; AID 652257;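 active = inhibition above about 21% made by adding two undisclosed values, limit read from the data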
# rCAG binder – molecules binding r(CAG) RNA repeats; r(CAG) RNA repeat, TO-PRO-1 dye displacement fluorescence; inhibition, % at 3 µM; hit rate 1.3% among 370,000; AID 651821;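 active = inhibition above the plate cutoff, the mean of all test compounds on that plate plus 3 SD, cut at about 35% in these data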;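 also: 0% = DMSO alone and 100% = 100 µM mitoxantrone as full dye displacement; higher means more dye released from RNA so lower well fluorescence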
# ALR H2O2 inh – inhibitors of human sulfhydryl oxidase ALR | P55789 | purified ALR, DTT oxidation, H2O2 HRP-luminol luminescence | inhibition, % (concentration not given with the values) | hit rate 3.8% among 290,000;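 active = mean replicate inhibition above about 79%, with every replicate also reaching it, limit read from the data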
# Rtt109 Vps75 – inhibitors of Candida albicans Rtt109/Vps75 histone acetyltransferase; hit rate 0.16% among 330,000; inhibition, % at 34.9 µM; purified Rtt109/Vps75, ThioGlo CoA-SH fluorescence, 4 h; AID 540336;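 active = inhibition of at least 50% in every replicate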
# rCAG binder conf – r(CAG) RNA repeat binding, confirmation | TO-PRO-1 dye displacement fluorescence | hit rate 70% among 4,300 | AID 652065 | shares compounds with rCAG binder | inhibition, % at 3 µM;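 active = inhibition above a per-plate cutoff, the mean inhibition of sample wells plus 3 SD, cut at about 35% in these data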;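 also: loss of TO-PRO-1 fluorescence as compound displaces dye from 1x1 AA loop RNA; 0% = DMSO only wells and 100% = 100 µM mitoxantrone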
# dCAG dye counter – disrupts DNA CAG TO-PRO-1 complex, flagging rCAG hits; shares compounds with rCAG binder; d(CAG) DNA oligo TO-PRO-1 dye displacement, fluorescence; inhibition, % at 3 µM; hit rate 94% among 4,300; AID 652068;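 active = inhibition above its plate's cutoff, the mean test-well inhibition plus 3 SD, cut at about 4.8% in these data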;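 also: 0% = DNA dye mix with DMSO and 100% = 100 µM mitoxantrone; hits displace the dye from DNA and so lower well fluorescence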
# DNA CAG DR – disrupts DNA CAG TO-PRO-1 complex in dose response | shares compounds with rCAG binder | DNA CAG/GTC duplex TO-PRO-1 dye displacement fluorescence | IC50, µM | hit rate 20% among 250; in the data active = IC50 below about 10 µM
# The depositor's hits bear a star; i = inactive; ? = inconclusive; . = no result given; + = active, no number. A selection: hits, their analogues and other compounds. The true share with any hit is near 5.9%.
SMILES,ABHD5 PLIN5 PPI,LANA-H2A inh,PRMT1 inh,rCAG binder,ALR H2O2 inh,Rtt109 Vps75,rCAG binder conf,dCAG dye counter,others
Cc1ccc2c(c1)C1CS(=O)(=O)N(C3CCCC3)CN1C2 (stereo not drawn),.,.,2.9,7.2,.,.,.,.,
O=C(NC1CCC1)C1CCC(=O)N(Cc2ccccc2F)C1 (stereo not drawn),-3.4,-2.5,-2.2,1.6,-6.9,-8.6,.,.,
O=c1cc(-c2ccc([N+](=O)[O-])cc2)nc2cc(-c3ccc(F)cc3)[nH]n12,-4.3,4.8,3.7,34.6*,.,11.8,50.2*,15.2*,
O=S(=O)(N/N=C/c1ccc(Cl)cc1)c1ccc(Cc2ncc(C(F)(F)F)cc2Cl)s1,-1.8,-5.8,-0.8,45.0*,0.8,2.5,64.5*,25.6*,
O=C(O)CCC(=O)N1N=C(c2cccs2)CC1c1cn(-c2ccccc2)nc1-c1ccccc1 (stereo not drawn),13.4,-6.9,-4.3,53.8*,11.4,6.1,60.6*,19.1*,
COc1cc(/C=C2\SC(=Nc3ccc(N4CCOCC4)cc3)N(C)C2=O)ccc1OC(C)C(=O)O (stereo not drawn),5.2,-2.5,1.2,41.3*,17.2,?,52.3*,17.0*,
Cc1[nH]n(-c2ccccc2)c(=O)c1C(c1cccc([N+](=O)[O-])c1O)c1c(C)[nH]n(-c2ccccc2)c1=O,-16.1,2.4,4.5,79.5*,25.4,7.6,46.2*,13.1*,
Cc1ccc(NC(=O)CN2C(=O)NC(C)(c3ccc(Cl)cc3)C2=O)cc1 (stereo not drawn),-3.6,4.1,-1.4,0.0,-0.3,12.0,.,.,
O=C(NCC1CCCO1)c1ccc2c(c1)N(Cc1ccc(F)cc1Cl)C(=O)CS2 (stereo not drawn),-3.6,4.1,-0.8,-3.4,.,-3.8,.,.,
COc1ccc(CC(=O)Nc2ccc(C(=O)Nc3ccccc3C(=O)O)cc2)cc1OC,2.3,1.9,3.4,58.6*,7.4,-2.4,42.0*,9.9*,
O=C(O)c1ccc(/C=N/NC(=O)c2cc(-c3ccc4c5c(cccc35)CC4)n[nH]2)cc1,5.9,4.0,5.8,81.1*,-7.2,1.6,79.5*,49.2*,
O=C(CNC(=O)c1ccc(-c2ccccc2)cc1)Nc1ccc(S(=O)(=O)Nc2ncccn2)cc1,-2.1,-2.6,-2.0,38.5*,-3.6,-13.5,29.0,10.3*,
Cc1ccc(NC(=S)NNC(=O)CSc2nc3ccccc3c(=O)n2-c2ccc(Cl)cc2)cc1,.,.,0.5,57.4*,.,.,47.1*,21.5*,
CCOC(=O)[C@@]12CN(C(=O)OC(C)(C)C)CC=C1N(Cc1ccc(OC)cc1)C(=O)[C@H]2CC(=O)N1CCN(C(=O)C2CC2)CC1,.,.,-2.7,-0.4,.,.,.,.,
CCc1ccc(N=C2NC(=O)/C(=C/c3cc(Br)c(OCC(=O)O)c(OC)c3)S2)cc1,1.5,1.3,-3.1,57.5*,97.7*,-1.8,55.6*,19.4*,
O=C(Nc1ccc(F)cc1)Nc1nnc(Cc2ccccc2)s1,-1.6,3.4,0.1,42.2*,-14.8,0.6,14.5,15.4*,
COc1cc(-c2ccc(Nc3ccccc3C(=O)O)c(OC)c2)ccc1Nc1ccccc1C(=O)O,4.0,.,7.6,93.3*,.,-32.0,86.5*,58.6*,
C/C(=N\NC(=O)c1cccs1)c1c(O)cc(C)oc1=O,0.3,1.8,-1.6,1.4,12.3,4.3,.,.,
O=C(Nc1ccc(N2CCN(c3ccc(O)cc3)CC2)cc1)Oc1ccccc1,-9.8,-2.5,6.0,3.6,25.7,3.0,.,.,
O=C1C2CCCN2C(=O)N1CCCN1CCN(c2cccc(Cl)c2)CC1 (stereo not drawn),1.7,1.6,2.3,-7.5,36.8,-1.7,.,.,
CC1(C(=O)NS(C)(=O)=O)CCN1C(=O)C/C=C/c1ccccc1 (stereo not drawn),0.2,.,0.7,1.9,.,.,.,.,
CN1CCN(c2ccc(CNC(=O)C3(C)Cc4c(-c5ccc6c(c5)OCO6)ccnc4O3)cc2)CC1 (stereo not drawn),0.2,.,-2.8,1.9,.,.,.,.,
C[C@@H](O[Si](c1ccccc1)(c1ccccc1)C(C)(C)C)[C@H]1C(=O)N[C@H](Cc2cn(S(=O)(=O)c3ccccc3)c3ccccc23)C(=O)N1C,.,.,2.6,.,.,.,.,.,
Cc1cc(NC(=O)Cc2cn(Cc3ccccc3)c3ccccc23)ccc1Oc1cccnc1,.,.,5.4,12.6,.,.,.,.,
O=C(CSCc1ccc(Cl)cc1)Nc1cccc(C(=O)Nc2ccccc2C(=O)O)c1,12.2,0.1,1.5,75.6*,97.6*,27.6,82.6*,43.3*,
SMILES,ABHD5 PLIN5 PPI,LANA-H2A inh,PRMT1 inh,rCAG binder,ALR H2O2 inh,Rtt109 Vps75,rCAG binder conf,dCAG dye counter,others
Cc1ccc(CCNC(=O)C2CCN(S(=O)(=O)c3ccc4nc5c(c(C(=O)O)c4c3)CCCC5)CC2)cc1,0.5,-4.4,8.2,49.8*,-13.5,0.9,32.1,9.0*,
CC(Oc1ccccc1Cl)C(=O)Nc1ccc(S(=O)(=O)Nc2nccs2)cc1 (stereo not drawn),-6.8,.,-0.5,54.5*,.,12.0,53.8*,13.4*,
CCn1c(CNC(=O)c2cccs2)nnc1SCC(=O)Nc1cc(Cl)ccc1C,7.5,-2.1,2.6,-1.3,-6.1,7.4,.,.,
C/C(CCc1ccccc1)=N\NC(=S)NCCc1ccccc1,-10.9,-2.2,0.6,-2.5,0.5,-0.7,.,.,
O=C(NC1CCCC1)C(c1ccco1)N1CCN(c2c(Cl)cncc2Cl)CC1 (stereo not drawn),-3.4,.,-4.8,3.0,.,.,.,.,
Cc1ccc(CN2[C@@H](Cc3ccccc3)C(=O)CS2(=O)=O)cc1,-7.8,0.6,-1.1,40.7*,6.3,0.1,21.2,9.1*,
Cc1ccc([C@@H]2CC=C(C(=O)O)[C@H](c3ccccc3F)N2S(=O)(=O)c2ccccc2C)cc1,-3.5,.,-1.0,51.4*,.,2.7,59.4*,23.7*,
Cc1c(CCC(=O)N2CCC[C@H]2C(=O)O)c(=O)oc2c(C)c3oc4c(c3cc12)CCCC4,-1.3,2.3,3.5,37.6*,23.9,3.2,58.1*,18.6*,DNA CAG DR=>29.9
COc1ccc([C@@H]2CC=C(C(=O)O)[C@H](c3ccc(Br)cc3)N2S(=O)(=O)c2ccccc2C)cc1,-0.2,.,1.3,76.8*,.,5.8,75.5*,39.9*,
O=C(COc1ccccc1)Nc1nnc(-c2ccco2)o1,7.7,-6.7,0.6,3.1,?,10.8,.,.,
O=C(/C=C/c1ccccc1)NC(NC(=S)Nc1ccc(C(=O)O)cc1)C(Cl)(Cl)Cl (stereo not drawn),-3.3,-3.0,1.8,65.2*,13.7,6.0,56.2*,13.9*,
Cc1cc(C)c(NC(=O)CNC(=O)c2ccc3c(=O)n4c(nc3c2)CCC4)c(C)c1,-3.0,4.8,-2.2,0.6,.,2.6,.,.,
Cc1ccccc1-c1nc2cc(N)ccc2o1,-1.0,5.8,0.3,-0.6,-71.8,-0.5,.,.,
